Results from PubChem BioAssay (Tox21).
Inconclusive results are not listed. Entries that show only a call come without a potency. The source made the active and inactive calls. The call rests on the fitted dose curve; in most records, active means well fitted curve in the direction sought with a large enough effect in the repeat runs; inconclusive means weak or mixed curves; inactive means no such curve, though single readings can be large; an effect the other way counts as inactive or inconclusive.
Potency means the concentration at half of the fitted maximal effect.

Assay: qHTS RealTime-Glo MT Cell Viability Assay in HepG2 cells - 0 hour (AID 1224889); further: nearly all actives have a fitted effect of over 50% in size
Details: RealTime-Glo luminescence; series mostly up to 76.8 µM
In short: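 qHTS, HepG2, 600 cells/well, RealTime-Glo (NanoLuc + prosubstrate) added with cells; 5 h preincubation; DMSO compound addition; 37 C; luminescence at 0/8/16/24/32/40 h.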
In the case of CC(C)(C)C(=O)C(Oc1ccc(Cl)cc1)n1ccnc1 (stereo not given), the Potency is reported as “inactive”. With c1cnc2c(n1)CCCC2 the Potency was “inactive”. With c1cc[c]([Bi]([c]2ccccc2)[c]2ccccc2)cc1 the Potency was “inactive”. With CC1CN(c2cc3c(cc2F)c(=O)c(C(=O)O)cn3-c2ccc(F)cc2F)CCN1 (stereo not given) the activity change, negative = cytotoxicity was -3.32% [at 6.97 µM] (inactive). For COC(=O)Nc1nc2ccc(C(=O)c3cccs3)cc2[nH]1, the Potency was “inactive”. With COc1cc2c(cc1OC)-c1cc(=Nc3c(C)cc(C)cc3C)n(C)c(=O)n1CC2 the Potency was “inactive”. In the case of COc1cc2c(N3CCN(C(=O)Nc4ccc(OC(C)C)cc4)CC3)ncnc2cc1OCCCN1CCCCC1, the Potency is reported as “inactive”. With OC/C(Br)=C(\Br)CO the Potency was “inactive”. In the case of Cc1nc2ccccn2c(=O)c1CCN1CCC(C(=O)c2ccc(F)cc2)CC1, the Potency is reported as “inactive”. For NC(=O)N(O)[C@@H]1C=C[C@H](Oc2cccc(Oc3ccc(F)cc3)c2)C1, the Potency was “inactive”. With CCc1c2c(nc3ccc(OC(=O)N4CCC(N5CCCCC5)CC4)cc13)-c1cc3c(c(=O)n1C2)COC(=O)[C@]3(O)CC the Potency was “inactive”. For CCc1cccc(N(C)C(N)=Nc2cccc3ccccc23)c1, the Potency was “inactive”. With NC(=O)Nc1ccc(Cl)cc1 the Potency was “inactive”. In the case of CN(C(=O)C(Cl)Cl)c1ccc(OC(=O)c2ccco2)cc1, the Potency is reported as “inactive”. For C/C=C/C=C/CCCCCCCO, the Potency was 13.8 µM (active). With O=Cc1c(Cl)cccc1Cl the Potency was “inactive”. For O=C(NCCCN1CCOCC1)c1ccc(Cl)cc1, the Potency was “inactive”.

Assay: A CellTox Green Cytotoxicity Assay to monitor cytotoxicity in HepG2 cells - 8 hour (AID 1224890); further: nearly all actives have a fitted effect of over 45% in size
Details: CellTox Green fluorescence; series mostly up to 76.8 µM
In short: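 Fluorescent DNA-binding dye, 600 HepG2 cells/well, 5 h preincubation then compound in DMSO; same plates read at 0–40 h, 37 C.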
In the case of CC(CCO)CCc1ccccc1 (stereo not given), the Potency is reported as “inactive”. With CSc1ccc(Oc2ccc(S(N)(=O)=O)cc2CN(C)C)cc1C the Potency was “inactive”. In the case of Cc1nccn1-c1ccc(Sc2cccc(C3(C(N)=O)CCOCC3)c2)cc1, the Potency is reported as “inactive”. For ON(Cc1ccccc1)Cc1ccccc1, the Potency was “inactive”. For CC(C)CCCCCOC(=O)CCCCC(=O)OCCCCCC(C)C, the Potency was “inactive”. In the case of C[Si]1(C)O[Si](C)(C)O[Si](C)(C)O1, the Potency is reported as “inactive”. With CCCCN(CCCC)CCCOC(=O)c1ccc(N)cc1 the Potency was “inactive”. With CCN(CC)CCNC(=O)c1ccc(NC(C)=O)cc1 the Potency was “inactive”. In the case of CC(C)CCCCCCOC(=O)CCCCC(=O)OCCCCCCC(C)C, the Potency is reported as “inactive”. For C/C(=N/NC(=O)c1ccncc1)C(=O)O, the Potency was “inactive”. In the case of Nc1c(I)cc(I)c(C(=O)N(CCC(=O)O)c2ccccc2)c1I, the Potency is reported as “inactive”. With CCCCCCCCCCCCCCC[C@H](O)[C@@H](N)CO the Potency was 23.9 µM (active). In the case of O=C(C(=O)c1ccccc1)c1ccccc1, the Potency is reported as “inactive”. In the case of Cc1ccc(/C=N/n2c(-c3ccccc3)csc2=S)cc1, the Potency is reported as “inactive”. In the case of Cc1occc1C(=O)Nc1ccc(C(=O)N2CCC(F)(F)/C(=C\C(=O)N3CCC(N4CCCCC4)CC3)c3ccccc32)cc1, the Potency is reported as “inactive”. With CC[C@H](NC(=O)c1cc(F)ccc1NS(=O)(=O)c1cccc2cccnc12)c1ccccc1 the Potency was “inactive”. With O=C(OCCOCCO)c1ccccc1Nc1cccc(C(F)(F)F)c1 the Potency was “inactive”. For CC(=O)Oc1ccc(C(=C2CCCCC2)c2ccc(OC(C)=O)cc2)cc1, the Potency was “inactive”. With COCC(O)CO (stereo not given) the Potency was “inactive”. In the case of CC(C)c1nnc2ccc(-c3ocnc3-c3cc(F)ccc3F)cn12, the Potency is reported as “inactive”. With O=C(CCCCCCCCC#CI)Oc1ccccc1 the Potency was “inactive”. In the case of Cc1ccc(S)cc1, the Potency is reported as “inactive”. With CO[Si](C)(OC)OC the Potency was “inactive”. In the case of CC(C)(C)C(=O)C(Oc1ccc(Cl)cc1)n1ccnc1 (stereo not given), the Potency is reported as “inactive”. In the case of c1cnc2c(n1)CCCC2, the Potency is reported as 38.9 µM (active). In the case of c1cc[c]([Bi]([c]2ccccc2)[c]2ccccc2)cc1, the Potency is reported as “inactive”. In the case of CC1CN(c2cc3c(cc2F)c(=O)c(C(=O)O)cn3-c2ccc(F)cc2F)CCN1 (stereo not given), the cytotoxicity increase is reported as -0.506% [at 6.97 µM] (inactive). With COC(=O)Nc1nc2ccc(C(=O)c3cccs3)cc2[nH]1 the Potency was “inactive”. For COc1cc2c(cc1OC)-c1cc(=Nc3c(C)cc(C)cc3C)n(C)c(=O)n1CC2, the Potency was “inactive”. For COc1cc2c(N3CCN(C(=O)Nc4ccc(OC(C)C)cc4)CC3)ncnc2cc1OCCCN1CCCCC1, the Potency was “inactive”. For OC/C(Br)=C(\Br)CO, the Potency was “inactive”. With Cc1nc2ccccn2c(=O)c1CCN1CCC(C(=O)c2ccc(F)cc2)CC1 the Potency was “inactive”. With CCc1c2c(nc3ccc(OC(=O)N4CCC(N5CCCCC5)CC4)cc13)-c1cc3c(c(=O)n1C2)COC(=O)[C@]3(O)CC the Potency was “inactive”. In the case of CCc1cccc(N(C)C(N)=Nc2cccc3ccccc23)c1, the Potency is reported as “inactive”. In the case of CN(C(=O)C(Cl)Cl)c1ccc(OC(=O)c2ccco2)cc1, the Potency is reported as “inactive”. With C/C=C/C=C/CCCCCCCO the Potency was “inactive”. For O=Cc1c(Cl)cccc1Cl, the Potency was “inactive”. For O=C(NCCCN1CCOCC1)c1ccc(Cl)cc1, the Potency was “inactive”.
